From PubChem BioAssay
Compounds with a hit are over-represented: about 12% of the library has one in this group of screens.
PLK1 PBD inh – inhibitors of human PLK1 polo-box domain binding. Potency, µM, without a hit: max response, negative = inhibition, usual class: inhibitors. P53350. Plk1 PBD binding of FITC phosphopeptide, fluorescence polarization. actives 2.8% (n = 360,000); also: series mostly up to about 57 µM; nearly all actives have a fitted effect of over 65% in size
RORg inh – inhibitors of mouse ROR gamma transcriptional activity | AID 2551 | Potency, µM (highest dose often 53.6 µM), without a hit: at the top dose activity change, negative = inhibition, most hits filed as inhibitors | actives 5.4% (n = 310,000) | Drosophila S2 Gal4-RORgamma UAS-luciferase reporter, 20 h | P51450; also: nearly all actives have a fitted effect of over 60% in size
Target sequence (P51450 whole entry, looked up, the tested form may be a part): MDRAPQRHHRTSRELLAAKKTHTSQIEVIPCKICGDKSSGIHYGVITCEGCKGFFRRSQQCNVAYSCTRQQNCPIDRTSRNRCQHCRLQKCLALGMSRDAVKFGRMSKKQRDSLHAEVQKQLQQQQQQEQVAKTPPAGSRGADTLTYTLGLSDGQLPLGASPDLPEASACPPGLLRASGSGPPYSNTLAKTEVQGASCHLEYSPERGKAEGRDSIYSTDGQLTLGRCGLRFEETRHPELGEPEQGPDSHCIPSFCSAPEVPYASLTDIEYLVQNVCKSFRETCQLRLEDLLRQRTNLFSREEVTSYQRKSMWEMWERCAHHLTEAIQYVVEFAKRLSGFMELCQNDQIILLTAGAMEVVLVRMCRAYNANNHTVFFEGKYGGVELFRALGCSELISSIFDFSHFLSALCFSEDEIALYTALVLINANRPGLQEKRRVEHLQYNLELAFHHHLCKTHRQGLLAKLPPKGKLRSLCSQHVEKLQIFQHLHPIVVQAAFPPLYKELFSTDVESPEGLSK
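Stable Schneider cell line, Gal4 DNA-binding domain fused to ROR gamma, UAS-luciferase. Cmpd 1 hr RT → CuSO4 700 uM final → 20 hr RT → luciferase reagent 10 min → luminescence.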
VP16 counter – inhibits Gal4-VP16 luciferase reporter, ROR gamma counter-screen | Drosophila S2 Gal4-VP16 UAS-luciferase, luminescence, 20 h | Potency, µM (top dose mostly 53.6 µM), for the others: at the top dose activity, negative = inhibition, hits mostly inhibitors | actives 3.5% (n = 310,000) | AID 2546;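 also: Gal4-VP16 expression switched on by copper sulfate through the metallothionein promoter; nearly all actives have a fitted effect of over 50% in size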
Sfp PPTase inh – Sfp phosphopantetheinyl transferase inhibition. Biochemical Sfp PPTase activity, qHTS. actives 3.5% (n = 310,000). Potency, µM, for the others: largest response in the series, negative = inhibition, usual class: inhibitors. AID 1490;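 also: the enzyme is Sfp with the accession as filed and its product quenches rhodamine fluorescence; 0% = enzyme reaction without inhibitor and -100% = no enzyme wells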
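Fluorescence-quenching assay: 15 nM Sfp-PPTase preincubated 15 min at room temperature with compound, then 5 uM rhodamine-CoA and 12.5 uM BHQ-2-labelled YbbR peptide added. Fluorescence (ex 525/em 598 nm) read at start and after 30 min; difference gives rate.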
ALDH1A1 block – inhibitors of human aldehyde dehydrogenase 1A1 | P00352 | Purified ALDH1A1, NADH fluorescence, propionaldehyde substrate | Potency, µM (top dose mostly 75.3 µM), for the others: top-dose activity, negative = inhibition, hits mostly inhibitors | actives 7.3% (n = 220,000); active = well fitted inhibition curve with a large enough effect, not every such curve was filed as active; inconclusive = small, poorly fitted or top-dose-only effect, or another doubt; inactive = no such curve, though single readings can be large or run the other way;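 also: plate controls were no enzyme wells and a reference inhibitor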
* hit, by the source's call; ? = inconclusive; · = not tested or not shown; [ ] = remark or other dose. Unless noted, calls follow the shape of the dose curve; as a rule, active = well fitted curve in the direction sought with a large enough effect; inconclusive = small, poorly fitted or top-dose-only effect, or another doubt; inactive = no such curve, though single readings can be large; an effect the other way counts as inactive or inconclusive. Unless noted, % is scaled to controls: 0 for no effect and ±100 for the full control effect; potency is read from the fitted curve at half-maximal effect.

SMILES	PLK1 PBD inh	RORg inh	VP16 counter	Sfp PPTase inh	ALDH1A1 block
Cc1sc2cc3c(c(C(=O)c4ccccc4)[n+]2c1C)-c1cccc2cccc-3c12	?	?	11.2µM*	-16.9%	-2.4%
O=C(N=NC(=O)c1ccc2c(O)n(C3CCCCC3)c(O)c2c1)c1cccnc1	-6.1%	?	-28.4%	2.9%	2.24µM*
O=C(NCCOc1ccccc1)C1C(=O)Nc2ccccc2C(=O)N1C1CCCCC1 (configuration not stated)	-2.5%	·	·	·	·
CCOC(=O)C1CCCN(C(=O)C2(c3ccc(Cl)cc3)CCCC2)CC1 (configuration not stated)	-8.8%	·	·	·	·
COc1ccc(N(C)S(=O)(=O)c2cccc(C(=O)OCC(=O)Nc3cc(C)ccc3OC)c2)cc1	-4.6%	·	·	·	·
O=c1c2ccccc2[nH]c(=S)n1CCCN1CCN(c2ccccc2F)CC1	-15.6%	3.55µM*	8.91µM*	10.5%	·
O=c1oc2ccccc2nc1/C=C(O)/C=C\c1ccccc1	-4.7%	?	-21.0%	-18.5%	12.6µM*
CN1C(=O)NC(c2ccc(O)cc2)C2=C1CN(c1ccccc1)C2=O (configuration not stated)	23.8µM*	-4.2%	2.6%	7.4%	·
Cc1cc(NC(=O)c2ccccc2)ncc1NC(=O)c1ccco1	-11.8%	?	-0.3%[0.365 µM]	-15.0%	11.2µM*
CCOC(=O)c1c(C)[nH]c(C)c1C(=O)COc1ncnc2ccccc12	11.9µM*	21.8%	10.0%	10.6%	1.5%
COc1ccc(OC)c(-c2csc(N(CC3CCCO3)C(=O)C3CCCCC3)n2)c1 (configuration not stated)	16.8µM*	21.5%	-4.5%	7.9%	6.0%
O=C(Nc1nc(-c2nc3ccccc3s2)cs1)C1CC1	-7.9%	5.62µM*	?	-17.2%	?
CC(=O)N1CC(=O)N(c2ccccc2)C1=O	1.7%	-10.8%	-4.9%	30.9%	·
O=c1c(Br)c(N2CCCC2)cnn1-c1ccccc1	-0.7%	-11.2%	-19.3%	3.7%	-5.4%
CN(C)c1ccc(S(=O)(=O)NCC(=O)OCC(=O)Nc2cc(Cl)cc(Cl)c2)cc1[N+](=O)[O-]	1.1%	41.5%	1.1%	25.9%	14.1µM*
CCOC(=O)c1ccccc1NC(=O)C1CC(=O)N(c2ccccc2)C1 (configuration not stated)	-7.1%	0.5%	-2.7%	-16.7%	?
COC(=O)C/C=C\[C@@H](C)[C@@H](/C=N\OC[C@@H](O)[C@H]1O[C@H]2OC(C)(C)O[C@H]2[C@@H]1O)OC	·	-10.6%[10 µM]	-4.2%[10 µM]	14.4%	-4.0%[13.5 µM]
CO[C@]1(C)C[C@H]2O[C@]1(C)n1c3ccccc3c3c4c(c5c6ccccc6n2c5c31)C(=O)N(C)C4	·	-6.1%	0.1%	-9.8%	·
Cc1ccccc1NC(=S)N1CCN(c2ccccc2Cl)CC1	-2.5%	7.08µM*	7.08µM*	20.1%	·
CSc1ccccc1C(=O)Nc1ncn[nH]1	-21.7%	-37.0%	-14.3%	56.2µM*	·
c1ccc(Cn2c(SCCN3CCOCC3)nnc2-c2cccnc2)cc1	-1.4%	44.3%	6.6%	-28.5%	?
Cc1ccc(C)n1-c1c(C(=O)NN)cnn1-c1ccccc1	-5.7%	?	-21.3%	7.5%	3.16µM*
COc1ccc(C(=O)OCC(=O)N2CCN(S(=O)(=O)c3ccc(C)cc3)CC2)cc1[N+](=O)[O-]	-0.5%	·	·	·	·
O=C(Nc1cc(S(=O)(=O)N2CCOCC2)ccc1N1CCOCC1)c1cc2c(s1)CCC2	-6.4%	25.4%	5.9%	7.4%	·
CC(/C=C/c1ccccc1)=N\NC(=S)NC(C)C	-28.7%	?	?	17.4%	-5.3%
SMILES	PLK1 PBD inh	RORg inh	VP16 counter	Sfp PPTase inh	ALDH1A1 block
O=C(NCc1cccnc1)C(=O)Nc1cc2c3c(c1)CC(=O)N3CCC2	-1.6%	·	·	·	·
C/C(=N/NC(=O)c1cccs1)c1c(C)[nH]n(-c2nc3ccccc3s2)c1=O	?	1.41µM*	2µM*	7.6%	-0.1%
Cn1cccc1/C=C1\SC(=S)N(NC(=O)c2ccc(F)cc2)C1=O	24.3%	30.3%	15.8µM*	-13.4%	·
COc1ccc(S(=O)(=O)Nc2ccc3c(c2)OCO3)cc1	-3.8%	32.7%	1.4%	-4.4%	?
Cc1ccc(C)c(-n2c3nc(=O)n(C)c(=O)c-3cc3ccccc32)c1	-5.5%	43.0%	-2.3%	-10.7%	·
CC(C)C[C@@H](CC(=O)N[C@@H](CCC(=O)O)CC(=O)O)NC(=O)[C@@H]1CCCC[C@H]1NC(=O)C[C@H](CCCN)NC(=O)C[C@H](Cc1c[nH]c2ccccc12)NC(=O)[C@@H]1CCCC[C@H]1N	·	-9.0%	-4.4%	-17.9%	-8.7%
CCOc1cc(C(c2c(C)[nH][nH]c2=O)c2c(C)[nH][nH]c2=O)cc([N+](=O)[O-])c1O	-11.5%	?	-7.0%	-4.0%	·
Cc1nnsc1C(=O)NC1CCCc2c1cnn2-c1ccccc1F (configuration not stated)	0.8%	16.6%	10µM*	20.2%	·
Nn1c(SC/C=C/c2ccccc2)nnc1-c1cccnc1	-3.3%	29.9%	-1.8%	-6.4%	12.6µM*
Cc1nnc(SCC(=O)NCc2ccco2)[nH]c1=O	-12.4%	-1.5%	10.5%	56.2µM*	?
COC(=O)C1=C(C)N(Cc2ccccc2)[C@]23O[C@](C(=O)OC)(C(=O)N2C1c1ccccc1)C(C(=O)OC)C3C(=O)OC (some centres not stated)	·	0.4%[10 µM]	0.0%[10 µM]	?	-3.3%[13.5 µM]
CCOC(=O)N1CCC(N2Cc3cccc(C(=O)NCc4ccc(OC)cc4)c3C2=O)CC1	·	42.7%	4.0%	5.7%	20µM*
O=S(=O)([N-]c1nc2ccccc2nc1-[n+]1ccc(-c2ccncc2)cc1)c1ccccc1	16.8µM*	-4.5%	2.1%	10.6%	?
CC(C)Cn1c(SCC(=O)Nc2cccc(S(N)(=O)=O)c2)nc2ccccc2c1=O	?	10µM*	-8.5%	-7.8%	?
COc1ccc(N=C2C(=Nc3ccc(OC)cc3)N(c3ccccc3)C(=S)N2C(=O)c2ccc(Cl)cc2)cc1	-9.0%	14.1µM*	?	50.1µM*	?
COc1ccc(N2C(=O)[C@H]3[C@@H](C2=O)C2c4ccccc4C=NN2[C@H]3C(=O)C(C)(C)C)cc1 (some centres not stated)	-8.0%	6.0%	7.9%	17.2%	·
O=C(O)[C@H](Cc1c[nH]c2ccccc12)N1C(=O)C2=CCCC=C2C1=O	·	-7.7%	4.1%	-0.5%	·
Cc1ccc(-c2cc(-c3ccccc3)nc(Cl)n2)cc1	2.1%	13.0%	13.3%	-4.7%	?
Cc1scc(-c2n[nH]c(=S)n2Cc2ccccc2)c1C	-2.4%	2.24µM*	11.2µM*	-1.0%	-10.2%
O=c1/c(=C\c2cccnc2)sc2nc3ccccc3n12	-3.9%	34.0%	21.7%	7.7%	1.8%
COc1ccc2c3c([nH]c2c1)[C@H]1C[C@@H]2[C@@H](C[C@@H](O)[C@H](OC)[C@H]2C(=O)O)CN1CC3	·	·	·	·	-11.0%[13.5 µM]
